Inconclusive results are not listed. Unmarked numbers belong to inactive results. Calls of active or inactive are those of the source. Calls follow the shape of the dose curve; as a rule, active = well fitted inhibition curve with a large enough effect in the signal ratio in the repeat runs (not every such curve was filed as active); inconclusive = weak or mixed curves, or effect the other way; inactive = no such curve, though single readings can be large or run the other way; the % refers to the signal ratio.
target: Peroxisome proliferator-activated receptor delta (Homo sapiens) (UniProt Q03181); assay: qHTS assay to identify small molecule antagonists of the peroxisome proliferator-activated receptor delta (PPARd) signaling pathway (AID 743215); conditions: HEK293H PPARd-UAS-bla, beta-lactamase FRET ratio, antagonist, 17 h; series mostly up to 62 µM;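 also: cells stimulated with agonist L165041 at 300 nM final during compound exposure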
Text: U.S. Tox21 Program National Center for Advancing Translational Sciences [NCATS] NIH Chemical Genomics Center [NCGC] U.S. Environmental Protection Agency [EPA] National Institutes of Environmental Health Sciences [NIEHS] National Toxicology Program [NTP] U.S. Food and Drug Administration [FDA] Tox21 Assay Overview: The peroxisome proliferator-activated receptors (PPARs) are lipid-activated transcription factors of the nuclear receptor superfamily with three distinct subtypes namely PPAR alpha, PPAR delta (PPARd) and PPAR gamma. All these subtypes heterodimerizes with Retinoid X receptor (RXR) and have different physiological functions. […] To identify the compounds that inhibit PPAR-delta signaling, GeneBLAzer PPAR delta UAS-bla HEK293H cell line (Invitrogen, Carlsbad, CA, USA) containing a beta-lactamase reporter gene under the control of an Upstream Activator Sequence (UAS) was used to screen the Tox21 compound library.
Tox21 Assay Protocol Summary: PPARd-bla cells were dispensed at 3000 cells/5uL/well in 1536-well black wall/clear bottom plates using a Multidrop Combi (Thermo Fisher Scientific, Waltham, MA) dispenser. After the assay plates were incubated at 37 C and 5% CO2 for 5 h, 23 nL of compounds dissolved in DMSO, positive controls or DMSO only was transferred to the assay plate by a Pintool station (Kalypsys, San Diego, CA), followed by addition of 1ul L165041 (300 nM, final concentration in the wells). The assay plates were incubated at 37 C for 17 h, and then 1 uL of LiveBLAzerTM B/G FRET substrate was added using a Bioraptr Flying Reagent Dispenser (FRD) workstation (Beckman Coulter, Indianapolis, IN, USA). The assay plates were incubated at room temperature for 2 h and fluorescence intensity was measured by an Envision plate reader (PerkinElmer, Shelton, CT).
% is scaled to controls: 0 for no effect and ±100 for the full control effect.

Chain of Peroxisome proliferator-activated receptor delta (Homo sapiens) (Q03181 whole entry, looked up): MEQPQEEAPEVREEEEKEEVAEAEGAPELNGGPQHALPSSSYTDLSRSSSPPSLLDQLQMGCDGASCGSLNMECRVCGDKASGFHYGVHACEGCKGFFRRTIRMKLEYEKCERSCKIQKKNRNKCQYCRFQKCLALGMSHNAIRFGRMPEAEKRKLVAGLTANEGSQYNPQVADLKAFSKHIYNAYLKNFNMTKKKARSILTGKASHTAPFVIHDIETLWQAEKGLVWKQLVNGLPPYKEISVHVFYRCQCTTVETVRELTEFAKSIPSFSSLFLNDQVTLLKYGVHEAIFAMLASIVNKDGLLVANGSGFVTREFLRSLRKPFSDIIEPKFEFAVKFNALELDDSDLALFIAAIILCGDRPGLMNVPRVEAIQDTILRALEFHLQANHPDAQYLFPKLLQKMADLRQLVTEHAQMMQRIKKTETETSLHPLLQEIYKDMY

Compound	outcome	ratio activity, negative = inhibition
CC(=O)Nc1ccc(S(=O)(=O)Cl)cc1	inactive	
CC(C)CCCCOC(=O)c1ccccc1C(=O)OCCCCC(C)C	inactive	
CC(C)CC(=O)O	inactive	
CC(=O)/C=C/C1C(C)=CCC(C)C1(C)C (stereo not given)	inactive	
CCCCCOC(=O)CCC	inactive	
CCCCCCCCSCC	inactive	
CC(C)(C)OC(=O)c1ccc(O)cc1	inactive	
CCC(C=O)CC	inactive	
CCCCOCCOC(=O)COc1nc(Cl)c(Cl)cc1Cl	inactive	
O=C(OCc1ccccc1)C(=O)OCc1ccccc1	inactive	
CC(=O)CCCCn1c(=O)c2c(ncn2C)n(C)c1=O	inactive	
O=C(O)C(=O)Cc1ccccc1	inactive	
O=C1c2ccccc2C(=O)N1CCl	inactive	
CCOc1cc(NC(C)=O)ccc1C(=O)OC	inactive	
CCC(C)(CCC(C)C)C(=O)O (stereo not given)	inactive	
CC(C)C(=O)OCc1cccc(OC(=O)[C@@H]2N3C(=O)[C@@H](NC(=O)Cc4ccccc4)[C@H]3SC2(C)C)c1	inactive	
CNC(=O)[C@H]1O[C@@H](n2cnc3c(NCc4cc(Cl)ccc4OCc4cc(C)no4)ncnc32)[C@H](O)[C@@H]1N	inactive	
CCCCOC(=O)c1ccccc1	inactive	
CCCCCCCCOS(=O)(=O)O	inactive	
COc1ccc(OC)c(Cl)c1	inactive	

Compound	outcome	ratio activity, negative = inhibition
O=C(/N=N/C(=O)OCc1ccccc1)OCc1ccccc1	inactive	
C[C@@H]1O[C@@H](O[C@@H]2[C@@H](O)[C@H](OCCc3ccc(O)c(O)c3)O[C@H](CO[C@@H]3O[C@H](CO)[C@@H](O)[C@H](O)[C@H]3O)[C@H]2OC(=O)/C=C/c2ccc(O)c(O)c2)[C@H](O)[C@H](O)[C@H]1O	inactive	
CCCCC(CC)COCCO (stereo not given)	inactive	
CCn1ccc(NS(=O)(=O)c2ccc(N)cc2)nc1=O	inactive	
CO[C@@H]1[C@@H](OC(N)=O)[C@@H](O)[C@H](Oc2ccc3c(O)c(NC(=O)c4ccc(O)c(CC=C(C)C)c4)c(=O)oc3c2C)OC1(C)C	inactive	
CN1CCN(CC(=O)N2c3ccccc3C(=O)Nc3cccnc32)CC1		1.31% [at 6.26 µM]
C[Si](C)=O		22.7% [at 6.26 µM]
Oc1cn2c(n1)Nc1ccc(Cl)c(Cl)c1C2	inactive	
CC(C)CC(C)CC(C)CC(C)COC(=O)c1ccccc1C(=O)OCC(C)CC(C)CC(C)CC(C)C (stereo not given)	inactive	
O=S(O)(O)=S		3.14% [at 6.26 µM]
CC(C)N(c1ccccc1)C(C)C	inactive	
CC(=O)c1ccc2c(c1)Cc1ccccc1-2	inactive	
CCNC(=O)C1CC(C)CCC1C(C)C (stereo not given)	inactive	
Cc1ccc2c(c1)OCC(=O)CO2	inactive	
COc1cc2c(cc1OC)C(=O)CC2	inactive	
CCCOC(OCCC)OCCC	inactive	
C[Si](C)(C)C	inactive	
CCCCNc1ccc(C(=O)OCCN(C)C)cc1	inactive	
Cc1ccsc1/C=C/C1=NCCCN1C	inactive	
COc1ccc2nc(SCc3ncc(C)c(OC)c3C)[nH]c2c1	inactive	

— PubChem BioAssay (Tox21)
